We go through 42 compounds from PMC4336329 (PLoS ONE, 2015).

About 14,000 (4.5%) of roughly 310,000 compounds showed an effect of 50% or more. Effects have a minus sign here. Shown is part of a subset that was picked to be rich in strong results.
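Also: peak tail current of the secondary pulse compared with the same well before compound.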

Chain of human ether-à-go-go-related gene (hERG) potassium channel (Q12809 whole entry, looked up): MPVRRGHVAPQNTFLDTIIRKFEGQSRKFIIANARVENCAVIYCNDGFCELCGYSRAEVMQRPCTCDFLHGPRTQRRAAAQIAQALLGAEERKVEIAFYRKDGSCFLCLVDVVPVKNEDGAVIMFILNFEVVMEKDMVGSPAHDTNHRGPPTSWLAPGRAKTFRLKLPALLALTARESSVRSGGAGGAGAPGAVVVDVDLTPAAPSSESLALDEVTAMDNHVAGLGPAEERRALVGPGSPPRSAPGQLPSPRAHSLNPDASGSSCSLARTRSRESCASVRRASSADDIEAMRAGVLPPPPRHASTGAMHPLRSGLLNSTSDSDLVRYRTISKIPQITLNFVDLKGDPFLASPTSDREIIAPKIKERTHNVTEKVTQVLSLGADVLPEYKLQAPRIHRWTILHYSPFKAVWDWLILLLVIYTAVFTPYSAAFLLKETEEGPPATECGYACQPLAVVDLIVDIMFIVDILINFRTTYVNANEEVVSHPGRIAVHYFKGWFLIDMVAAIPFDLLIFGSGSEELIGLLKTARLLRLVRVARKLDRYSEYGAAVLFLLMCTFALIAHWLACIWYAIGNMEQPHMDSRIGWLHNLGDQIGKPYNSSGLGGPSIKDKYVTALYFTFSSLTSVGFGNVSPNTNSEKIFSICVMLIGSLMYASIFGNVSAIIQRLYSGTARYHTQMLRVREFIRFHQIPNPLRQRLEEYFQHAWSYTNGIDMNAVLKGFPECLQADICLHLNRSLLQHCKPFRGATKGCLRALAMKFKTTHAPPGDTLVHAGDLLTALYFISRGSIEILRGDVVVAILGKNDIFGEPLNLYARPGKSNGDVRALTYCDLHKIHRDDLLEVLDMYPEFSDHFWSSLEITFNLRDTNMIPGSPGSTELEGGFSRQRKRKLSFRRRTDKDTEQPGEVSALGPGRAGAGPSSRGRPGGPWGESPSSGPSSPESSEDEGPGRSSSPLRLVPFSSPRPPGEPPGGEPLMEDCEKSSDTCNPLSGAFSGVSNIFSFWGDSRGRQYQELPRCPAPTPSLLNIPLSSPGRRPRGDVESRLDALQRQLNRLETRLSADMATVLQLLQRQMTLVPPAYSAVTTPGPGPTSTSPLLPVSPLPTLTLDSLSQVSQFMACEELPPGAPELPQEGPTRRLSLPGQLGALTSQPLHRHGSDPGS

The test addresses human ether-à-go-go-related gene (hERG) potassium channel (human, UniProt Q12809). The test can be described thus: primary screen, population patch clamp on CHO cells stably expressing hERG; higher = less effect of the substance.
As to `COC(=O)[C@H](C)NC(=O)Nc1cc(OC)ccc1OC`, the “hERG current change (%, negative = inhibition) at 10uM” value is reported as -8.76%.
In the case of `O=C(c1ccc(Cl)cc1)C1CCCN(Cc2ccc3ncccc3c2)C1` (stereo not drawn) it was -64.3%; in that of `Cc1ccc(/C(N)=N/OC(=O)c2ccc3ccccc3c2)cc1`, 0.62%.
As for `CCOC(=O)c1ccc(S(=O)(=O)N2CCC(C(=O)NCc3ccccc3OC)CC2)cc1`, the “hERG current change (%, negative = inhibition) at 10uM” value is listed as -22.5%.
The figure for `Cc1c(NC(=O)c2cnn3cccnc23)c(=O)n(-c2ccccc2)n1C` is 4.45%; for `CC1CCN(CCc2nc3ccccc3[nH]2)CC1` it is -63.7%.
As to `COc1ccc(OC)c(-c2nc(C(=O)NCC3CCCO3)cc3c2[nH]c2ccccc23)c1` (stereo not drawn), the “hERG current change (%, negative = inhibition) at 10uM” value is listed as -59.1%.
The figure for `O=c1[nH]c(=O)n(CCc2ccc(F)cc2)c(O)c1C=NCCCn1ccnc1` is -3.22%; for `CC(=O)OCCn1c(=O)c2cc3c(=O)n(CCOC(C)=O)c(=O)c3cc2c1=O` it is -4.39%.
Turning to `COCCNC(=O)CN1C(=O)COc2ccc(S(=O)(=O)N3CCCCCC3)cc21`, the “hERG current change (%, negative = inhibition) at 10uM” value is 20.3%.
On to `CCOC(=O)c1c(C)[nH]c(C(=O)CSc2ccccc2)c1C`, for which the “hERG current change (%, negative = inhibition) at 10uM” value is reported as 3.05%.
With `CCOc1cc2c(cc1OCC)CN(CC(=O)Nc1ccccc1C(=O)NC1CC1)CC2`, the “hERG current change (%, negative = inhibition) at 10uM” value is -31.4%.
In the case of `CN(C)CCCCOc1cccc(Br)c1.O=C(O)C(=O)O`, the “hERG current change (%, negative = inhibition) at 10uM” value was determined as -23.7%.
Turning to `Cc1sc(NC(=O)c2ccco2)c(C(c2cccnc2)N2CCN(c3ccc(F)cc3)CC2)c1C` (stereo not drawn), the “hERG current change (%, negative = inhibition) at 10uM” value was 1.92%.
Consider `Fc1ccc(CCNCc2ccc(Br)cc2)cc1`, for which the “hERG current change (%, negative = inhibition) at 10uM” value is on record as -53.8%.
Turning to `CCN1C(C(=O)c2ccccc2)=C(Nc2ccccc2C)c2ccccc2S1(=O)=O`, the “hERG current change (%, negative = inhibition) at 10uM” value was -4.84%.
The figure for `Cc1ccc(S(=O)(=O)/C(C#N)=C/c2c(N3CCN(Cc4ccccc4)CC3)nc3ccccn3c2=O)cc1` is 5.58%; for `COc1ccc(-n2c(Cc3cccn3C)nnc2SCC(=O)Nc2cccc(OC)c2)cc1` it is -23.4%; for `O=S(=O)(Nc1ccc(N2CCOCC2)cc1)c1cc(Cl)ccc1Cl` it is 4.1%.
As for `O=C1C(=O)N(CCc2c[nH]c3ccccc23)C(c2cccnc2)/C1=C(/O)c1ccccc1` (stereo not drawn), the “hERG current change (%, negative = inhibition) at 10uM” value was 2.24%.
`O=C(NCCCN1CCc2ccccc2C1)Nc1ccc(Br)cc1`: the “hERG current change (%, negative = inhibition) at 10uM” value is recorded as -71.7%.
As for `CCc1cccc(OCC2Cn3c(nc4c3c(=O)n(C)c(=O)n4C)O2)c1` (stereo not drawn), the “hERG current change (%, negative = inhibition) at 10uM” value is listed as 3.18%.
For `C(=N\N1CCOCC1)/c1ccsc1.O=P(O)(O)O`, the “hERG current change (%, negative = inhibition) at 10uM” value is reported as 18.8%.
As to `CN(Cc1ccc(F)cc1Cl)S(=O)(=O)c1cccs1`, the “hERG current change (%, negative = inhibition) at 10uM” value is listed as -62%.
The figure for `Cc1ccc(S(=O)(=O)c2cc3c(=O)n4ccccc4nc3n(C3CCCCC3)c2=N)cc1` is -5.93%; for `O=C(NCCO)Nc1ccc(Cl)cc1` it is 27.7%.
As to `Cc1ccc2c(c1)NCC(C(=O)NC1CCC(C)CC1)O2` (stereo not drawn), the “hERG current change (%, negative = inhibition) at 10uM” value turned out to be 6.16%.
In the case of `C=CCNC(=O)/C(C#N)=C/c1c(C)nn(-c2ccccc2)c1Cl` it was -20%; in that of `N#Cc1ccc(C(=O)OCCc2cc3ccccc3c(=O)o2)cc1`, -29%; in that of `O=C1c2ccccc2COc2ccc(O)cc21`, 10.9%.
For the compound `Nc1nc(Nc2ccccc2)nc(N2CCCC2)c1[N+](=O)[O-]`, the “hERG current change (%, negative = inhibition) at 10uM” value was -34.5%.
With `Cc1cc(C)c(C(=O)C(C)OC(=O)Cn2cnc3c2c(=O)n(C)c(=O)n3C)cc1C` (stereo not drawn), the “hERG current change (%, negative = inhibition) at 10uM” value was -17.6%.
As for `Cc1c(Cl)c([N+](=O)[O-])nn1CC(=O)NC(C)C1CC2CCC1C2` (stereo not drawn), the “hERG current change (%, negative = inhibition) at 10uM” value was -12.9%.
The figure for `Brc1ccc(OCCCN2CCOCC2)cc1.O=C(O)C(=O)O` is -28.1%.
As to `COc1ccc(CC(=O)NCC2CCCN(Cc3cccc(SC)c3)C2)cc1` (stereo not drawn), the “hERG current change (%, negative = inhibition) at 10uM” value is given as -34.6%.
For the compound `C=CCNc1nc(NCc2ccccc2)c(C#N)c2c1CN(C)CC2`, the “hERG current change (%, negative = inhibition) at 10uM” value is -68.1%.
On to `O=C(NCc1ccncc1)c1ccc(Cl)c(S(=O)(=O)N2CCCCC2)c1`, for which the “hERG current change (%, negative = inhibition) at 10uM” value turned out to be -22.4%.
Turning to `c1ccc(N2CCN(c3ncnc4sc5c(c34)CCC5)CC2)cc1`, the “hERG current change (%, negative = inhibition) at 10uM” value turned out to be 12.4%.
`CCN1CCN(CCCOc2ccc(-c3ccccc3)cc2)CC1`: the “hERG current change (%, negative = inhibition) at 10uM” value is recorded as -71.9%.
As for `COc1cc(C)ccc1OCCOCCOc1ccccc1[N+](=O)[O-]`, the “hERG current change (%, negative = inhibition) at 10uM” value is recorded as -29.5%.
Regarding `CC(=O)N1CCN(S(=O)(=O)c2ccc3c(c2)OCCO3)CC1`, the “hERG current change (%, negative = inhibition) at 10uM” value is given as 10.5%.
For the compound `Cc1ccc(C(C)(C)C)c(OCCN2CCCC2)c1`, the “hERG current change (%, negative = inhibition) at 10uM” value is reported as -19.5%.
